# From PubChem BioAssay
# Rows were chosen to be rich in hits. Some 2.5% of all compounds tested hit in one or more screens of this group.
# SKN-1 inh: inhibitors of C. elegans SKN-1. C. elegans VP596 Pgst-4::GFP/RFP ratio, acrylamide-induced, 24 h. 0.49% of 360,000 active. inhibition, % at 21.8 µM;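 active = interference check ratio from 0.5 to 1.5 plus GFP to RFP signal ratio inhibition reaching or exceeding a fixed threshold, cut at about 30% in these data, passing the limit was not always enough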
# TAG inh: triacylglycerol accumulation inhibition; H9c2 cells, Nile Red lipid (TAG) fluorescence; cells loaded with 200 µM oleic acid; 0.66% of 230,000 active; inhibition, % at 12.5 µM;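 active = pattern-corrected inhibition of lipid staining of at least 50% with the nuclear-stain viability signal not falling by more than 50%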;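 note: 0% = DMSO wells and 100% = triacsin C control wells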
# iPSC survival up: hiPSC single-cell survival enhancement | ATPlite luminescence; 100% = ROCK inhibitor wells, 0% = DMSO | AID 602274 | 0.044% of 360,000 active | survival enhancement, % at 20 µM; in the data active = survival enhancement above about 18%;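 note: cells exposed to compounds for 16 hours before the ATP read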
# CRFBP-R2 block: blocks CRF-induced signaling of the CRF-BP/CRF-R2 complex | inhibition, % at 11.8 µM | AID 588475 | HEK293 CRF-R2/CRF-BP, CRF-induced calcium fluorescence | 0.59% of 350,000 active;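 active = inhibition of the ligand-induced calcium signal above about 50% at the single tested concentration, limit read from the data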
# Cardio protect: myocardial damage modulation in H9c2 cells | protection from H2O2 cell death, % at 20 µM | H9c2 cardiomyocytes, H2O2 injury protection, ATPLite, 2 h | AID 588492 | 0.63% of 360,000 active;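 active = compounds giving at least 50% protection of heart cells from peroxide-induced death in the single-dose screen, raw or plate-pattern-corrected value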;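 note: 0% = DMSO wells with peroxide and 100% = DMSO wells without peroxide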
# CRFR2-BP ag: agonists of human CRF-binding protein/CRF-R2 receptor complex | HEK293 CRF-R2/CRF-BP, calcium dye fluorescence (FLIPR); percent of saturating CRF peptide response | activation, % at 13.2 µM | 0.46% of 350,000 active | AID 588473;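 active = activation of at least 50%, plus an integration ratio under a set limit after plate pattern correction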;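 note: plate controls were neutral control wells without compound for no effect and CRF at EC100 for full effect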
# TAG conf: triacylglycerol accumulation inhibition, confirmation. shares compounds with TAG inh. H9c2 lipid accumulation, Nile Red fluorescence; cells loaded with 200 µM oleic acid. inhibition, % at 12.5 µM. 71% of 990 active. AID 651629;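 active = mean inhibition across replicates of 40% or more; inactive = mean inhibition below 40%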;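 note: plate controls were DMSO only wells for no effect and Triacsin C treated wells for full effect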
# An asterisk follows results filed as active; · = no result shown.
SMILES,SKN-1 inh,TAG inh,iPSC survival up,CRFBP-R2 block,Cardio protect,CRFR2-BP ag,TAG conf
Cc1noc(C)c1COc1ccccc1C(=O)N(C)CC(=O)Nc1ccc(F)c(F)c1F,-13,9,-1,-1,2,0,·
CC(C)C[C@@H](CNC(=O)OC(C)(C)C)NC(=O)c1nc[nH]c1C(=O)N[C@@H](CC(C)C)C(=O)CNC[C@H](CC(C)C)NC(=O)c1nc[nH]c1C(=O)N[C@@H](Cc1c[nH]c2ccccc12)C(=O)OC(C)(C)C,21,60*,-3,9,-2,1,52*
O=C(CSc1nc(Nc2ccccc2)nc(N2CCOCC2)n1)N1CCCC1,-13,71*,-1,2,7,-3,41*
Cc1ccc(-c2n[nH]c(=S)n2/N=C/c2c(C)nn(-c3ccccc3)c2C)cc1,7,·,1,18,-6,-1,·
COc1ccc(CC(=O)O/N=C(\N)c2ccc(OC)cc2)cc1,-4,-18,-1,14,-4,0,·
O=C(Cn1cc[n+](CC(=O)c2ccc(Cl)cc2Cl)c1)c1ccc(Cl)cc1Cl,-23,60*,0,32,-5,1,44*
COc1cc(OC)c2c(-c3ccccc3)cc(=O)oc2c1C(CCN1CCCCC1)c1ccc2c(c1)OCO2 (stereo not drawn),6,58*,-4,-17,-22,14,41*
COc1ccc(C(C)(O)c2nc(-c3cccc(NC(C)=O)c3)cs2)cc1 (stereo not drawn),5,3,-2,·,0,·,·
N/C(=N\c1nc2ccccc2o1)NC(=O)c1ccc(F)cc1,5,66*,-2,-23,2,1,45*
O=C1NC(=S)SC1=Cc1ccc2c(c1)OCO2,-1,-4,4,4,-16,1,·
Cc1cc(N2CCOCC2)n2nc(C)c(-c3ccccc3)c2n1,4,60*,-1,3,-1,-2,46*
Cc1cc(/C=C2\C(=N)N3C(SCc4ccccc4)=NSC3=NC2=O)c(C)n1Cc1ccccc1,5,·,-1,4,-10,7,·
N#CC1=C(SCC(=O)c2ccc(Br)cc2)NC2=C(C(=O)CCC2)C1c1ccco1 (stereo not drawn),15,57*,1,6,1,1,40
CCCC(=O)N1CCC1(C)C(=O)Nc1ccc2nccnc2c1 (stereo not drawn),-6,4,1,·,1,·,·
Cc1cc(NC(=O)c2sccc2C)n(-c2nc3ccccc3[nH]2)n1,7,64*,-1,-51,24,-1,59*
O=C(N/N=C/c1ccc2c(c1)OCO2)c1cc(-c2ccncc2)nc2ccccc12,-8,54*,-2,-9,6,0,67*
COc1ccc(C)cc1NC(=O)CSc1nnc(-c2ccco2)n1N,-22,·,-1,5,2,-1,·
O=S(=O)(NC1Cc2ccccc2C1)c1ccccc1,-8,·,0,0,-1,-3,·
Cc1ccc2[nH]c(-c3ccccc3)cc(=O)c2c1,2,53*,-3,10,-16,0,58*
CCCCSc1nc2ccc(Nc3nc(N4CCOCC4)nc(N4CCOCC4)n3)cc2s1,-9,80*,4,-18,10,0,97*
CCOC(=O)c1cc2c(=Cc3ccc(N(C)C)cc3)c3ccccc3n2[n+]1C,74,8,-3,-32,-20,-3,·
CSc1ccc2c(c1)N(CCC1CCCCN1C)c1ccccc1S2 (stereo not drawn),6,85*,-3,-3,-16,0,59*
O=C(Nc1ccccc1)c1ccc(NCC2CCCO2)c(S(=O)(=O)N2CCOCC2)c1 (stereo not drawn),3,66*,1,12,4,0,46*
COc1cccc(NC(=O)N2CCc3nc(Nc4ccc(C(C)C)cc4)ncc3C2)c1,8,71*,-2,·,6,·,83*
COc1cccc(-c2nnc(SCC(=O)Nc3cc(C)ccc3OC)n2N)c1,-14,53*,0,-2,0,-1,26
SMILES,SKN-1 inh,TAG inh,iPSC survival up,CRFBP-R2 block,Cardio protect,CRFR2-BP ag,TAG conf
COc1ccc(N=C2C(=Nc3ccc(OC)cc3)N(c3ccc(OC)cc3)C(=S)N2C(=O)c2ccc(OC)cc2)cc1,30,54*,0,-5,-1,0,99*
Cc1ccc(-c2nn(-c3ccccc3)cc2CSC(=N)N)cc1,43*,53*,-4,-44,-28,-1,109*
COC(=O)C[C@H]1C=C[C@H](NC(=O)Nc2ccccc2F)[C@@H](CO)O1,7,·,·,·,·,·,·
CC[C@H](C)[C@H](NC(=O)c1ccc(Cl)cc1)C(=O)OCC(=O)c1c(N)n(C)c(=O)n(C)c1=O,13,9,-1,-8,1,-3,·
O=C(O)c1cc(C(=O)O)c(-c2ccccc2)c(C(=O)O)c1,6,·,-2,16,-1,-3,·
C[C@H](NC(=O)c1ccccc1)C(=O)Nc1nc(-c2ccccn2)cs1,-23,-2,0,-7,21,-1,·
COc1cccc2c(SCC(=O)N/N=C/c3ccccc3)cc(C)nc12,4,·,-2,-42,-2,1,·
CCc1nc2c(OCc3ccc(C(F)(F)F)cc3)cccn2c1N(C)C(=O)c1ccco1,20,-5,5,·,-3,·,·
Cc1cccc(N/C(N)=N/c2nc(C)c(Cc3ccccc3)c(=O)[nH]2)c1,7,-15,0,-3,0,-1,·
O=C(CC1CCCC1)Nc1ccc(Br)cc1,14,·,0,0,-10,1,·
CCN(C[C@H]1N[C@@](CC)(C(=O)OC)[C@H]2C(=O)N(Cc3ccccc3)C(=O)[C@@H]12)S(=O)(=O)c1ccc(C(C)(C)C)cc1,1,65*,1,14,-4,10,60*
CC(C)(C)c1ccc(Oc2ccc(NC(=O)c3ccccc3C(=O)O)cn2)cc1,12,62*,0,-11,-3,2,6
COc1ccc(-c2cc(C(=O)Nc3ccc(O)cc3)c3ccccc3n2)cc1OC,-3,28,0,11,2,-1,·
Cc1ccc(NC(=O)c2nc[nH]c2C(=O)NCCCCNC(=O)c2[nH]cnc2C(=O)Nc2ccc(C)cc2)cc1,-2,66*,0,-13,33,0,86*
CN(Cc1ccccc1)C(=O)[C@@H]1CCCN1C(=O)OC(C)(C)C,-4,·,0,·,·,·,·
